Values joined by “and” are separate entries in the source; they are usually repeats but may differ in a detail not shown here. Equal entries are not always repeated. This is part of a sample that, as a whole, favours compounds with a hit. Of some 83,000 tested, about 20% had one in any assay.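 96-well plates, one dose, 48 hours. Percent growth reported; active if below 10.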 Active and inactive are the calls of the source.
What was measured:
Assay in all cases: NCI-60 one-dose screen, 48 h (100 = growth as untreated, 0 = no growth, -100 = all killed)
NCI-H23 lung = test system: NCI-H23 lung
NCI-H226 lung = test system: NCI-H226 lung
NCI-H322M lung = conditions: 10 µM unless noted
HOP-62 NSCLC = test system: HOP-62 NSCLC
NCI-H460 lung = test system: NCI-H460 lung
HOP-92 NSCLC = test system: HOP-92 NSCLC
NCI-H522 lung = test system: NCI-H522 lung
A549/ATCC NSCLC = test system: A549/ATCC NSCLC
786-0 renal = test system: 786-0 renal
COLO 205 colon = test system: COLO 205 colon
DU-145 prostate = test system: DU-145 prostate
K-562 leukemia = test system: K-562 leukemia
MALME-3M melanoma = test system: MALME-3M melanoma
MDA-MB-231 breast = test system: MDA-MB-231 breast
RXF 393 renal = test system: RXF 393 renal
SF-268 CNS = test system: SF-268 CNS
SF-295 CNS = test system: SF-295 CNS
SF-539 CNS = test system: SF-539 CNS
UACC-257 melanoma = test system: UACC-257 melanoma
M14 melanoma = conditions: 10 µM unless noted

Measured: growth

C[C@]12CCc3sc(Nc4ccc(F)cc4F)nc3C1=CC[C@@H]1[C@@H]2CC[C@]2(C)C(=O)CC[C@@H]12
inactive: NCI-H23 lung; 10 µM unless noted 66.2% | NCI-H226 lung; 10 µM unless noted 84.2% | NCI-H322M lung 84.5% | HOP-62 NSCLC; 10 µM unless noted 87.1% | NCI-H460 lung; 10 µM unless noted 60.9% | HOP-92 NSCLC; 10 µM unless noted 77.1% | NCI-H522 lung; 10 µM unless noted 42.6% | A549/ATCC NSCLC; 10 µM unless noted 61.7% | COLO 205 colon; 10 µM unless noted 54.3% | DU-145 prostate; 10 µM unless noted 24% | MALME-3M melanoma; 10 µM unless noted 69.5% | MDA-MB-231 breast; 10 µM unless noted 76.1% | SF-268 CNS; 10 µM unless noted 70.7% | SF-295 CNS; 10 µM unless noted 51% | SF-539 CNS; 10 µM unless noted 49.6% | UACC-257 melanoma; 10 µM unless noted 71.9% | M14 melanoma 57.8%
active: 786-0 renal; 10 µM unless noted -27.7% | K-562 leukemia; 10 µM unless noted 2.15% | RXF 393 renal; 10 µM unless noted 5.6%

O=C(O)CCCc1ccc(N(CCCl)CCCl)cc1
active: NCI-H522 lung; 75 µM 0.62% | 786-0 renal; 75 µM 9.49% | DU-145 prostate; 75 µM -5.07% | SF-539 CNS; 75 µM -40.7%
inactive: NCI-H23 lung; 10 µM 102% and 79.4% | NCI-H23 lung; 75 µM 23.1% | NCI-H226 lung; 10 µM 78.7% and 88.2% | NCI-H226 lung; 75 µM 61.2% | HOP-62 NSCLC; 10 µM 90.1% and 91.6% | HOP-62 NSCLC; 75 µM 35% | NCI-H460 lung; 10 µM 86.6% and 54.5% | NCI-H460 lung; 75 µM 21% | HOP-92 NSCLC; 10 µM 95.3% and 40.2% | HOP-92 NSCLC; 75 µM 14.6% | NCI-H522 lung; 10 µM 87.2% and 59.6% | A549/ATCC NSCLC; 10 µM 89.2% | A549/ATCC NSCLC; 75 µM 46.1% | 786-0 renal; 10 µM 98.4% and 86.1% | COLO 205 colon; 10 µM 104% and 105% | COLO 205 colon; 75 µM 66.2% | DU-145 prostate; 10 µM 111% and 98.7% | K-562 leukemia; 10 µM 103% and 58.3% | K-562 leukemia; 75 µM 31.8% | MALME-3M melanoma; 10 µM 98.7% and 88.9% | MALME-3M melanoma; 75 µM 43% | MDA-MB-231 breast; 10 µM 99.4% and 104% | MDA-MB-231 breast; 75 µM 93.5% | RXF 393 renal; 10 µM 106% and 87.8% | RXF 393 renal; 75 µM 12% | SF-268 CNS; 10 µM 87.6% and 69.9% | SF-268 CNS; 75 µM 34% | SF-295 CNS; 10 µM 100% and 78.8% | SF-295 CNS; 75 µM 13.4% | SF-539 CNS; 10 µM 87.8% and 72.3% | UACC-257 melanoma; 10 µM 104% and 73.4% | UACC-257 melanoma; 75 µM 28.9% | M14 melanoma 93.3% and 97.1%

CC[C@H](C)[C@H](NC(=O)C12CC(NC)(C1)C2)C(=O)N(C)[C@H](C[C@@H](OC(C)=O)c1nc(C(=O)N[C@@H](Cc2ccccc2)C[C@H](C)C(=O)OC)cs1)C(C)C
inactive: NCI-H23 lung; 10 µM unless noted 15.2% | NCI-H226 lung; 10 µM unless noted 24.9% | NCI-H322M lung 51.2% | HOP-62 NSCLC; 10 µM unless noted 28.6% | NCI-H460 lung; 10 µM unless noted 15% | HOP-92 NSCLC; 10 µM unless noted 17.5% | A549/ATCC NSCLC; 10 µM unless noted 20% | 786-0 renal; 10 µM unless noted 24.7% | MALME-3M melanoma; 10 µM unless noted 69% | MDA-MB-231 breast; 10 µM unless noted 13.8% | RXF 393 renal; 10 µM unless noted 13.4% | SF-268 CNS; 10 µM unless noted 30.4% | UACC-257 melanoma; 10 µM unless noted 56.6%
active: NCI-H522 lung; 10 µM unless noted -23.9% | COLO 205 colon; 10 µM unless noted -19.6% | DU-145 prostate; 10 µM unless noted -8.21% | K-562 leukemia; 10 µM unless noted 6.14% | SF-295 CNS; 10 µM unless noted 4.61% | SF-539 CNS; 10 µM unless noted -7.76% | M14 melanoma 6.71%

CCOP(=O)(NC)OCC
inactive: NCI-H23 lung; 10 µM unless noted 95.6% | NCI-H226 lung; 10 µM unless noted 94.3% | NCI-H322M lung 122% | HOP-62 NSCLC; 10 µM unless noted 90.8% | NCI-H460 lung; 10 µM unless noted 104% | HOP-92 NSCLC; 10 µM unless noted 74.5% | NCI-H522 lung; 10 µM unless noted 112% | A549/ATCC NSCLC; 10 µM unless noted 114% | 786-0 renal; 10 µM unless noted 92.1% | COLO 205 colon; 10 µM unless noted 117% | DU-145 prostate; 10 µM unless noted 112% | K-562 leukemia; 10 µM unless noted 120% | MALME-3M melanoma; 10 µM unless noted 121% | MDA-MB-231 breast; 10 µM unless noted 104% | RXF 393 renal; 10 µM unless noted 118% | SF-268 CNS; 10 µM unless noted 98.7% | SF-295 CNS; 10 µM unless noted 129% | SF-539 CNS; 10 µM unless noted 101% | UACC-257 melanoma; 10 µM unless noted 121% | M14 melanoma 94.8%

CC[CH2][Sn]([Cl])([Cl])[CH2]CC.Oc1ccccc1C=NCCN=Cc1ccccc1O
51.7% (inactive) and 1.58% (active): RXF 393 renal; 10 µM unless noted
active: NCI-H522 lung; 10 µM unless noted -87.6% and -83.2% | K-562 leukemia; 10 µM unless noted 4.37% and -23.9% | MALME-3M melanoma; 10 µM unless noted 4.96% and -43.8%
inactive: NCI-H23 lung; 10 µM unless noted 56.4% and 34.2% | NCI-H226 lung; 10 µM unless noted 11% and 17.4% | NCI-H322M lung 105% and 92.4% | HOP-62 NSCLC; 10 µM unless noted 103% and 83.8% | NCI-H460 lung; 10 µM unless noted 110% and 90.5% | HOP-92 NSCLC; 10 µM unless noted 40% and 29.2% | A549/ATCC NSCLC; 10 µM unless noted 103% and 92.3% | 786-0 renal; 10 µM unless noted 65.2% and 59.1% | DU-145 prostate; 10 µM unless noted 81.3% and 76.9% | MDA-MB-231 breast; 10 µM unless noted 38.7% and 28.5% | SF-268 CNS; 10 µM unless noted 49.7% and 20.3% | SF-295 CNS; 10 µM unless noted 93.2% | SF-539 CNS; 10 µM unless noted 59.9% and 37.8% | M14 melanoma 69.6% and 39%
51.4% (inactive) and 5.28% (active): UACC-257 melanoma; 10 µM unless noted
50.6% (inactive) and -12.1% (active): COLO 205 colon; 10 µM unless noted

C[C@]12CC[C@H]3[C@@H](C[C@@H]4SC(Nc5ccccc5)=N[C@@]45C/C(=N/O)CC[C@]35C)[C@@H]1CCC2=O
inactive: NCI-H23 lung; 10 µM unless noted 79.5% | NCI-H226 lung; 10 µM unless noted 114% | NCI-H322M lung 94.5% | HOP-62 NSCLC; 10 µM unless noted 94% | NCI-H460 lung; 10 µM unless noted 56.4% | HOP-92 NSCLC; 10 µM unless noted 107% | NCI-H522 lung; 10 µM unless noted 71.5% | A549/ATCC NSCLC; 10 µM unless noted 88.9% | 786-0 renal; 10 µM unless noted 18.4% | COLO 205 colon; 10 µM unless noted 97% | DU-145 prostate; 10 µM unless noted 29.8% | K-562 leukemia; 10 µM unless noted 12.5% | MALME-3M melanoma; 10 µM unless noted 83.8% | MDA-MB-231 breast; 10 µM unless noted 78.2% | RXF 393 renal; 10 µM unless noted 28.8% | SF-268 CNS; 10 µM unless noted 57.7% | SF-295 CNS; 10 µM unless noted 55.7% | SF-539 CNS; 10 µM unless noted 44.2% | UACC-257 melanoma; 10 µM unless noted 99.9% | M14 melanoma 68.5%

From PubChem BioAssay (NCI)
